For 15 compounds, Potency and outcome results are on record in PubChem BioAssay (Tox21).

Test [1] can be described thus: qHTS assay to identify small molecule antagonists of the thyroid receptor (TR) signaling pathway - cell viability counter screen (AID 743064). Also: nearly all actives have a fitted effect of over 50% in size. Also: potency is read from the fitted curve at half-maximal effect. The method in brief: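 Fluorescence from CellTiter-Fluor, added after 23.5 h exposure at 37 °C, reported viability of GH3.TRE-Luc cells co-treated with compound and 1 nM T3. Measured in the same wells as the luciferase TR readout.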
(Quantitative high-throughput screening tests each substance at several concentrations.)

Test [2] in a line: qHTS assay to identify small molecule antagonists of the thyroid receptor (TR) signaling pathway (AID 743065). Also: nearly all actives have a fitted effect of over 55% in size. Also: potency is read from the fitted curve at half-maximal effect. The method in brief: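 Antagonism measured as loss of luciferase signal in GH3 cells stably carrying a TRE-luciferase reporter, co-treated with compound and T3 (1 nM final) for 23.5 h at 37 C. Viability was read in the same well by CellTiter-Fluor.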
The test system of test [3] is thyroid hormone receptor (rat, GH3 cells). The experiment in a line: qHTS assay to identify small molecule agonists of the thyroid receptor (TR) signaling pathway (AID 743066; calls by dose curve).
The nature of test [4]: qHTS assay to identify small molecule antagonists of the estrogen receptor alpha (ER-alpha) signaling pathway - cell viability counter screen (AID 743074; calls by dose curve;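 also: HEK293 cells carrying ER-alpha-UAS-bla reporter stimulated with 17beta-estradiol; nearly all actives have a fitted effect of over 45% in size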).
Test [5] is described as follows: qHTS assay to identify small molecule antagonists of the estrogen receptor alpha (ER-alpha) signaling pathway using the BG1 cell line - cell viability counter screen (AID 743081).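 Also: compound given together with 17beta-estradiol as the ER stimulus; series mostly up to about 70 µM; nearly all actives have a fitted effect of over 45% in size.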
A further test addresses Aromatase (Homo sapiens) (UniProt P11511). The test can be described thus: qHTS assay to identify aromatase inhibitors (AID 743083). Also: nearly all actives have a fitted effect of over 55% in size. Also: potency is read from the fitted curve at half-maximal effect.
Test [6] can be described thus: qHTS assay to identify aromatase inhibitors - cell viability counter screen (AID 743084).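 Also: cells stimulated with testosterone during compound exposure; nearly all actives have a fitted effect of over 55% in size.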 Also: potency is read from the fitted curve at half-maximal effect.
Test [7] is described as follows: qHTS assay to identify small molecule that activate the aryl hydrocarbon receptor (AhR) signaling pathway - cell viability counter screen (AID 743086). Also: series mostly up to about 70 µM; nearly all actives have a fitted effect of over 45% in size. The method in brief: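 Cytotoxicity counter screen: CellTiter-Fluor signal (30 min, 37 C) in 4000 HepG2 cells/well carrying the DRE-luciferase reporter, following 24 h compound exposure at 37 C.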
The target of test [8] is Peroxisome proliferator-activated receptor gamma (Homo sapiens) (UniProt P37231). The experiment in a line: qHTS assay to identify small molecule agonists of the peroxisome proliferator-activated receptor gamma (PPARg) signaling pathway (AID 743094; active = well fitted activation curve with a large enough effect in the signal ratio in the repeat runs, not every such curve was filed as active; the % refers to the signal ratio). The method in brief:
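Cell-based bla reporter, HEK293H background, PPARg-driven UAS. Pre-incubation 5 h, 37C, 5% CO2. Compound 17 h, 37C. Substrate 1 h RT; fluorescence.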

A short description of test [9]: qHTS assay to identify small molecule antagonists of the peroxisome proliferator-activated receptor gamma (PPARg) signaling pathway - cell viability counter screen (AID 743194). Also: nearly all actives have a fitted effect of over 55% in size. The method in brief: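 Viability was measured as CellTiter-Glo luminescence in GeneBLAzer PPARg UAS-bla HEK293H cells. These cells had been exposed 17 h at 37 C to compounds together with rosiglitazone at 50 nM final, with the beta-lactamase readout taken in the same wells.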

Test [10] in a line: qHTS assay for small molecule agonists of the antioxidant response element (ARE) signaling pathway (AID 743202; active = well fitted activation curve with a large enough effect in the signal ratio in the repeat runs, not every such curve was filed as active; the % refers to the signal ratio). The method in brief:
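After 16 hours of compound treatment at 37 C, HepG2 cells with a stably integrated ARE-driven beta-lactamase reporter were loaded 2 hours at room temperature with LiveBLAzer B/G FRET substrate and fluorescence intensity measured.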

Test [11] can be described thus: qHTS assay for small molecule agonists of the antioxidant response element (ARE) signaling pathway - cell viability counter screen (AID 743203; calls by dose curve; also: nearly all actives have a fitted effect of over 55% in size). The method in brief: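 Measured in the same wells as the beta-lactamase ARE reporter, this read-out is CellTiter-Glo luminescence from HepG2 ARE-bla cells given compounds for 16 hrs.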
The nature of test [12]: qHTS assay for small molecule activators of the heat shock response signaling pathway - cell viability counter screen (AID 743209). Also: nearly all actives have a fitted effect of over 50% in size. The method in brief:
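Same-well multiplex: after 2.5 h room-temperature incubation with LiveBLAzer B/G substrate and fluorescence reading, CellTiter-Glo reagent was added to HSE-bla HeLa cells that had received compound for 5 h at 37 C; luminescence read after 30 min.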

The nature of test [13]: qHTS assay for small molecule activators of the heat shock response signaling pathway (AID 743210; active = well fitted activation curve with a large enough effect in the signal ratio in the repeat runs, with a control signal flat, not every such curve was filed as active; the % refers to the signal ratio; also: series mostly up to about 63 µM). The method in brief:
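Compound exposure lasted 5 h at 37 C in HeLa cells carrying a heat-shock-element-driven beta-lactamase reporter. Read-out: fluorescence intensity after 2.5 h room-temperature loading with LiveBLAzer B/G FRET substrate.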

The target in test [14] is Aryl hydrocarbon receptor (Homo sapiens) (UniProt P35869). The experiment in a line: qHTS assay to identify small molecule that activate the aryl hydrocarbon receptor (AhR) signaling pathway (AID 743085). Also: nearly all actives have a fitted effect of over 15% in size. Also: potency is read from the fitted curve at half-maximal effect.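 As to activation: HG2L7.5c1 human HepG2 liver cells with stably integrated DRE-driven firefly reporter; series mostly up to about 70 µM.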 The method in brief:
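Cell line HG2L7.5c1 (human hepatoma, 20× DRE-luc). Plated, 5 h 37C, compound/DMSO added, 24 h 37C. CellTiter-Fluor 30 min 37C → fluorescence; then ONE-Glo 30 min RT → luminescence.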

Test [15] addresses Peroxisome proliferator-activated receptor gamma (Homo sapiens) (UniProt P37231). The test can be described thus: qHTS assay to identify small molecule antagonists of the peroxisome proliferator-activated receptor gamma (PPARg) signaling pathway (AID 743191; calls by dose curve; also: nearly all actives have a fitted effect of over 30% in size; also: potency is read from the fitted curve at half-maximal effect). The method in brief:
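Beta-lactamase reporter under UAS control in HEK293H PPARg-bla cells; compound treatment 17 h at 37C. Read-out: fluorescence intensity after 1 h room-temperature incubation with LiveBLAzer B/G FRET substrate.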

Test [16] has as its target Estrogen receptor (Homo sapiens) (UniProt P03372). The experiment in a line: qHTS assay to identify small molecule antagonists of the estrogen receptor alpha (ER-alpha) signaling pathway (AID 743069; active = well fitted curve in the direction sought with a large enough effect in the signal ratio in the repeat runs, not every such curve was filed as active; the % refers to the signal ratio). The method in brief: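 Antagonist mode: compounds in DMSO were co-added with 17beta-estradiol to ER-alpha-bla HEK293 cells (2% charcoal-stripped serum) and left 18 h at 37C. Reporter inhibition was measured as FRET fluorescence after 2 h LiveBLAzer substrate at room temperature.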

Test [17] shares this target. The experiment in a line: qHTS assay to identify small molecule agonists of the estrogen receptor alpha (ER-alpha) signaling pathway (AID 743075; calls by dose curve;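 also: HEK293 GripTite cells with ER-alpha and UAS-driven beta-lactamase reporter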).
The target is the same in test [18]. The test can be described thus: qHTS assay to identify small molecule agonists of the estrogen receptor alpha (ER-alpha) signaling pathway using the BG1 cell line (AID 743079). Also: nearly all actives have a fitted effect of over 20% in size.
Test [19] can be described thus: qHTS assay to identify small molecule antagonists of the estrogen receptor alpha (ER-alpha) signaling pathway using the BG1 cell line (AID 743080; calls by dose curve;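 also: BG1 cells stimulated with 17beta-estradiol alongside compound; series mostly up to about 70 µM; nearly all actives have a fitted effect of over 25% in size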). The method in brief: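 After 5 days in phenol-red-free 10% charcoal-stripped FBS medium, BG1-Luc-4E2 cells were seeded, left 24 h at 37 C, co-treated with compounds and 17beta-estradiol for 21.5 h, then assayed for viability and luciferase.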

Several values for one entry are separate records, joined by “and”; a condition that tells them apart may be missing. Identical values can stand only once. Results filed as inconclusive are left out. More than one record can exist for a structure, and the calls need not agree. Activity calls are given as the source filed them. Unless noted, calls follow the shape of the dose curve; as a rule, active = well fitted curve in the direction sought with a large enough effect in the repeat runs; inconclusive = weak or mixed curves; inactive = no such curve, though single readings can be large; an effect the other way counts as inactive or inconclusive.

Sequence of Aryl hydrocarbon receptor (Homo sapiens) (P35869 whole entry, looked up): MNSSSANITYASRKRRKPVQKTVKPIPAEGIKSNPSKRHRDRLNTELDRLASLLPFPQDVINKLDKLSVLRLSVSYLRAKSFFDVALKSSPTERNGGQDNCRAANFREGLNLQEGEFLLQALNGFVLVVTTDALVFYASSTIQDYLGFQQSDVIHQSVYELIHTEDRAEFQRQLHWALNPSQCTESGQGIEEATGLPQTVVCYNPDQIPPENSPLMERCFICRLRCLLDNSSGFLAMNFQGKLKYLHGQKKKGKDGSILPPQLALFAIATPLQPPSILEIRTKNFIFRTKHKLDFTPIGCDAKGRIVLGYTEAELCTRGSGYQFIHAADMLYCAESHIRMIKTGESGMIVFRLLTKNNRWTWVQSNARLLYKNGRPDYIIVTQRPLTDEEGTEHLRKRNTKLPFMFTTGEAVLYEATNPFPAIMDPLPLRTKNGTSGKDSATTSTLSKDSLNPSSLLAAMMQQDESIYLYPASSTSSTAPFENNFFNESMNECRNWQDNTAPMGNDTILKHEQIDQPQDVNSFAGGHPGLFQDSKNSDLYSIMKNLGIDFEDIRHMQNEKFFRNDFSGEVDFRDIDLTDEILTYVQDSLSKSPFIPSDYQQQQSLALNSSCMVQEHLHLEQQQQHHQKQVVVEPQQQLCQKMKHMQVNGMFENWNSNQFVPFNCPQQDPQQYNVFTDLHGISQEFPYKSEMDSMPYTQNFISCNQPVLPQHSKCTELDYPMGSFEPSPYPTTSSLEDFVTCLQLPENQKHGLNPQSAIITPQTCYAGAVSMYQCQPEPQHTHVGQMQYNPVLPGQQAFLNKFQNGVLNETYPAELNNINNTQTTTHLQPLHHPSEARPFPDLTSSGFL
Sequence of Estrogen receptor (Homo sapiens) (P03372 whole entry, looked up): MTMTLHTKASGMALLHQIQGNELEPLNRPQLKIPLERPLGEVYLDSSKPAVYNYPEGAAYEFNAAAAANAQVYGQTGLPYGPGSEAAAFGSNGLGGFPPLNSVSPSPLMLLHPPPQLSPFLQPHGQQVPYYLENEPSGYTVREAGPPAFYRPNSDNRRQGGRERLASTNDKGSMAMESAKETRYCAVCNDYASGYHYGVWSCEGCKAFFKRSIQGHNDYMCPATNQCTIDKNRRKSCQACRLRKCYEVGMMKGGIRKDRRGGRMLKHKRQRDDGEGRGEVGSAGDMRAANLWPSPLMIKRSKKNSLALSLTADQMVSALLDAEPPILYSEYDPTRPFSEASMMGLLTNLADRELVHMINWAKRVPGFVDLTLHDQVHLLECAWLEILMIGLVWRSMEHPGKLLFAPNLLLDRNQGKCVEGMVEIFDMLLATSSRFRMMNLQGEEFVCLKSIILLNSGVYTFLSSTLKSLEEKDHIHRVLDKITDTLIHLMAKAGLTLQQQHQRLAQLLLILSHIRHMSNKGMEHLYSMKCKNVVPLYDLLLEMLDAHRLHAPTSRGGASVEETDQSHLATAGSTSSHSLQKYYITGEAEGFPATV
Sequence of Aromatase (Homo sapiens) (P11511 whole entry, looked up): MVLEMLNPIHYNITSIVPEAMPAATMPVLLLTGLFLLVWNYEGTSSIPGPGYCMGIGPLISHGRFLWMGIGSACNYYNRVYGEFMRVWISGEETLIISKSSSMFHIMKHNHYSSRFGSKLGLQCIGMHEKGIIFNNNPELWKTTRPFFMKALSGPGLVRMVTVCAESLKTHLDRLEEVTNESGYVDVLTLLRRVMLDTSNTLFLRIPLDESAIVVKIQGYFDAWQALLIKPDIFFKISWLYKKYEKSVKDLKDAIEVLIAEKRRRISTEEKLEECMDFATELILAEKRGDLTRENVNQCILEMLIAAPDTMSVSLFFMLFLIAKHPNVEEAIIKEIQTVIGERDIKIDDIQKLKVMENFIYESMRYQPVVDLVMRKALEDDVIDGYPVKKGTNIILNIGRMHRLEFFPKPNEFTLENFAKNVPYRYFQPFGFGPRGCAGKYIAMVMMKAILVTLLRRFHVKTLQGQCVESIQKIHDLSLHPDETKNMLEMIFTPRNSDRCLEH
Sequence of Peroxisome proliferator-activated receptor gamma (Homo sapiens) (P37231 whole entry, looked up): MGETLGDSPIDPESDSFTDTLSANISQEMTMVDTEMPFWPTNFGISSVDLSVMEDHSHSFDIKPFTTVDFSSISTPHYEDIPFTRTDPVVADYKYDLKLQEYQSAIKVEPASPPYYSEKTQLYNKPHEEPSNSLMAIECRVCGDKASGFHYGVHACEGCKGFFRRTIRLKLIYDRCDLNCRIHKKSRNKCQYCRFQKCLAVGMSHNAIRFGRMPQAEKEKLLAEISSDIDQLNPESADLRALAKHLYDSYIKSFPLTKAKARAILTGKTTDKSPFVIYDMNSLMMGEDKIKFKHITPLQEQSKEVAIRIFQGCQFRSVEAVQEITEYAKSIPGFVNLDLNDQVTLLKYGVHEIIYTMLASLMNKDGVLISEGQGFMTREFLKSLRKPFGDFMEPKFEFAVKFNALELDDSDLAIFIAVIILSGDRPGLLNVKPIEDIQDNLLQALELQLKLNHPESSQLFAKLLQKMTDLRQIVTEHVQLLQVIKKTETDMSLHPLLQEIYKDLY

Turning to `CN(C(=O)c1c(O)c2ccccc2n(C)c1=O)c1ccccc1`, the Potency result (in [1]; in [2]; in test [5]; in the test with Aromatase (Homo sapiens); in [6]; in [7]) was “inactive” throughout. Besides, the Potency result in [10] and in test [11] was “inactive” each time. The compound was classed as inactive in test [3], in test [4], in test [8], in test [9], in test [12] and in [13].
For the compound `COC(C)(C)CCCC(C)CC=O` (centres undefined), the Potency entry (in test [1]; in test [2]; in test [5]; with Aromatase (Homo sapiens); in [6]; in [14]) was “inactive” throughout. Besides, the Potency entry in [7], in test [15], in [10] and in test [11] was “inactive” in each case. Moreover, the outcome in test [3], in test [4], in test [8], in test [9], in test [12] and in test [13] was inactive.
In the case of `C[N+](C)(C)CC(O)CC(=O)[O-]` (centres undefined), the Potency entry (in [1]; in test [2]; in test [5]; in the test with Aromatase (Homo sapiens); in test [6]; in [14]) was “inactive” throughout. In addition, the Potency result in [7], in test [10] and in test [11] was “inactive” in each case. Moreover, the outcome in [3], in [4], in test [8], in test [9], in [12] and in test [13] was inactive.
Regarding `CCCCCCCCCCCCN(CCCCCCCCCCCC)CCCCCCCCCCCC`, the Potency result (in [1]; in test [2]; in test [5]; with Aromatase (Homo sapiens); in test [6]; in test [14]) was “inactive” each time. The Potency entry in test [7], in [15], in test [10] and in test [11] was “inactive” in each case. Also, the call in [3], in [4], in test [12] and in [13] was inactive.
As to `CO[C@]12C[C@@H](COC(=O)c3cncc(Br)c3)CN(C)[C@@H]1Cc1cn(C)c3cccc2c13`, the Potency is 21.1 µM (active) in test [1], 21.1 µM (active) in test [2] and 29.8 µM (active) in [14]. The call in test [3], in [4], in test [8], in test [12] and in test [13] was inactive. Moreover, the Potency result (in [5]; with Aromatase (Homo sapiens); in [6]; in [7]; in test [11]) was “inactive” throughout.
Regarding `CC(C)(C)c1ccc(O)c(O)c1`, the Potency in test [1] is 70.9 µM (active) and 56.1 µM (active); in test [2] it was 56.3 µM (active) and 24.3 µM (active); in the test with Aromatase (Homo sapiens) it was “inactive and 12.6 µM (active)”; in [6], 54.5 µM (active); in [14] it was 70.9 µM (active) and 34.4 µM (active); in test [15], 18 µM (active). The compound was called inactive in test [3], in test [4], in [9] and in test [12]. In addition, the Potency result in test [5] and in test [7] was “inactive” each time.
With `CCCN(CCC)CCc1cccc2c1CC(=O)N2`, the Potency entry (in test [1]; in test [2]; in test [5]; with Aromatase (Homo sapiens); in test [6]; in [14]) was “inactive” throughout. In addition, the Potency entry in test [7], in [15], in test [10] and in test [11] was “inactive” each time. Also, the call in [3], in test [4], in [9], in [12] and in [13] was inactive.
On to `Cc1c(NC(C)C)c(=O)n(-c2ccccc2)n1C`, for which the Potency entry (in test [1]; in test [2]; in test [17]; in [18]; in test [5]; with Aromatase (Homo sapiens)) was “inactive” in each case. Moreover, the Potency entry in [6], in test [14], in test [7], in test [15], in test [10] and in [11] was “inactive” each time. Moreover, the outcome in test [3], in test [16], in test [19], in test [9], in test [12] and in test [13] was inactive.
Turning to `COC(=O)CC(C)=O`, the Potency entry (in [1]; in test [2]; in [5]; in the test with Aromatase (Homo sapiens); in test [6]; in test [14]) was “inactive” in each case. In addition, the Potency entry in test [7], in [15], in test [10] and in test [11] was “inactive” in each case. Besides, the outcome in test [3], in [4], in test [8], in test [9], in test [12] and in test [13] was inactive.
For `CN1CC(=O)NC1=N`, the Potency result (in test [1]; in test [2]; in [5]; with Aromatase (Homo sapiens); in [6]; in test [14]) was “inactive” in each case. Besides, the Potency entry in [7] and in test [10] was “inactive” throughout. In addition, the result in test [3], in test [4], in [9], in [12] and in test [13] was inactive.
`NS(=O)(=O)c1ccccc1Cl`: the Potency entry (in test [1]; in [2]; in test [5]; in the test with Aromatase (Homo sapiens); in test [6]; in test [14]) was “inactive” each time. For the same compound, the Potency entry in test [7], in test [10] and in test [11] was “inactive” in each case. Moreover, the outcome in test [3], in test [4], in test [12] and in test [13] was inactive.
As to `CN(C)CCCSc1ccccc1NC(=O)/C=C/c1ccccc1`, the Potency in [1] was 26.6 µM (active); in test [2], 23.7 µM (active). Also, the call in test [3], in test [16], in test [19], in test [8], in test [9] and in test [12] was inactive. The compound was classed as inactive in [13]. Further, the Potency result (in test [17]; in test [18]; with Aromatase (Homo sapiens); in [6]; in [7]; in [10]) was “inactive” throughout. Further, in [11], the Potency result is “inactive”.
On to `O=C1CCCC(=O)C1`, for which the Potency entry (in test [1]; in [2]; in [5]; with Aromatase (Homo sapiens); in test [6]; in test [14]) was “inactive” each time. In addition, the Potency result in test [7], in test [15], in test [10] and in [11] was “inactive” in each case. The result in test [3], in [4], in [8], in test [9] and in test [12] was inactive.
As to `Cn1c(N)c(N=O)c(=O)n(C)c1=O`, the Potency entry (in test [1]; in [2]; in test [5]; in the test with Aromatase (Homo sapiens); in [6]; in test [7]) was “inactive” in each case. The Potency result in [15], in [10] and in test [11] was “inactive” each time. In addition, the result in [3], in test [4], in test [8], in [9], in [12] and in test [13] was inactive. In [14], the Potency was 25.1 µM (active).
For `CCOC(=O)c1c(C)n(C)c2ccc(O)cc12`, the Potency result (in [1]; in test [2]; in [5]; with Aromatase (Homo sapiens); in [6]; in test [7]) was “inactive” throughout. For the same compound, the Potency entry in [11] was “inactive”. Further, the compound was called inactive in [3], in [4], in [9], in [12] and in test [13]. Besides, the Potency in test [14] was 1.68 µM (active).
